Assays:
[1] = biological target: T1, Aspartate--tRNA(Asp/Asn) ligase (Mycobacterium tuberculosis (strain ATCC 25618 / H37Rv)) (UniProt P9WFW3); experiment: Assay for Asp RNA synthetase-1 from Mycobacterium tuberculosis; assay type: functional; set-up: scale not given: direction of the effect not stated beside the values; conditions: 30 µM; further: in the data most compounds retested in dose-response had high values
T1 sequence (whole entry): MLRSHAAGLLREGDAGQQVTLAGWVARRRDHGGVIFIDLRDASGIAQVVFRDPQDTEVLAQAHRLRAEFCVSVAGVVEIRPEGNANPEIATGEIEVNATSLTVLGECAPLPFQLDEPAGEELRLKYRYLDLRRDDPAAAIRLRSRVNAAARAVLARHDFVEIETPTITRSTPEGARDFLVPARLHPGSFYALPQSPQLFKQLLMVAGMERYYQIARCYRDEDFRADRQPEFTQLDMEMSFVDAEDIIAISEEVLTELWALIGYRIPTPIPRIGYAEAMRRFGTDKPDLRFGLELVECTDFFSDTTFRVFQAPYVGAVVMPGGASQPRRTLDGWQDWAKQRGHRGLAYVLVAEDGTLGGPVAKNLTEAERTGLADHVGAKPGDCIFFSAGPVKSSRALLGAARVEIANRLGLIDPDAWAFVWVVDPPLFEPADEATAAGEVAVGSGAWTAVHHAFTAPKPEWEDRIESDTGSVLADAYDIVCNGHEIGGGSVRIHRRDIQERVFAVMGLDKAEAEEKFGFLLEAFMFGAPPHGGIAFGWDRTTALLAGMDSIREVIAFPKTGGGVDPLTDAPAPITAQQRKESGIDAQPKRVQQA

[2] = biological target: Shiga toxin 2 (Escherichia coli O157:H7) (UniProt P09385+P09386); experiment: E. coli 0.157:H7 Shiga Toxin SOP - stx2 screening assay; assay type: functional; set-up: scale not given: direction of the effect not stated beside the values; conditions: 30 µM

CCn1cc(CN2CCCN(C(=O)CCc3ccncc3)CC2)cn1
Percent Effect [1]: 0.516%
Percent Effect [2]: -80.5%

Cc1nc(COc2cccc(C#N)c2)no1
Percent Effect [1]: -0.618%
Percent Effect [2]: 0.222%

CCS(=O)(=O)N1CCO[C@H]2[C@H](OCC3CCCC3)CC[C@@H]21
Percent Effect [1]: -2.82%
Percent Effect [2]: -8.34%

CCC(O)CN1CCN(C(=O)c2sccc2OC)CC1 (centres undefined)
Percent Effect [1]: 0.995%
Percent Effect [2]: -39.9%

CCN1CCN(c2nc(C(C)C)nc3c(C)nn(CC)c23)CC1
Percent Effect [1]: -2.11%
Percent Effect [2]: -52.4%

CC(C)=CCN(C)C1CCCN(Cc2noc(C)n2)C1 (centres undefined)
Percent Effect [1]: 3.23%
Percent Effect [2]: 25.2%

COCC1CC2(CCN(C(=O)c3cccc(C)c3)CC2)CO1 (centres undefined)
Percent Effect [1]: -0.131%
Percent Effect [2]: -2.68%

CC(C)NC(=O)NCCCc1cc(N)n(-c2ccccc2)n1
Percent Effect [1]: -8.28%
Percent Effect [2]: -2.61%

CCC(=O)N1Cc2nccn2CC(CN(C)Cc2cccnc2)C1 (centres undefined)
Percent Effect [1]: 7.49%
Percent Effect [2]: -5.95%

Cc1noc(C(C)C)c1C(=O)NS(=O)(=O)c1ccc(Cl)cc1
Percent Effect [1]: -2.79%
Percent Effect [2]: 13.7%

COCCN1CCCC(O)(CN2CCN(c3ncccc3C)CC2)C1=O (centres undefined)
Percent Effect [1]: 5.57%
Percent Effect [2]: -7.55%

O=C(Cn1cccn1)NCC1(c2ccccc2)CC1
Percent Effect [1]: -2.68%
Percent Effect [2]: 16.1%

CN(C(=O)c1cccc(C(=O)NCC(F)(F)F)c1)c1ccccc1
Percent Effect [1]: -2.65%
Percent Effect [2]: -62.9%

Cn1ccc(CN2CCC(NC(=O)Cc3ccccc3)CC2)cc1=O
Percent Effect [1]: -3.72%
Percent Effect [2]: 8%

O=C(C1=CCCC1)N1C[C@@H]2COC[C@]2(COc2cccnc2)C1
Percent Effect [1]: -3.68%
Percent Effect [2]: 1.76%

COC(=O)c1cccn1C1CCN(C(=O)c2cn[nH]c2C)CC1
Percent Effect [1]: -3.31%
Percent Effect [2]: -8.31%

COCCO[C@H]1CCN(C(=O)C2CCOCC2)[C@H]1Cc1ccncc1
Percent Effect [1]: 4.84%
Percent Effect [2]: -17.6%

Cc1ccc2cnn(CCC(=O)Nc3c(C)nn(C)c3C)c2c1
Percent Effect [1]: 0.535%
Percent Effect [2]: -34.7%

Cc1cn2c(n1)CCC(NC(=O)c1ccc(CS(C)(=O)=O)o1)C2 (centres undefined)
Percent Effect [1]: -4.46%
Percent Effect [2]: 10.6%

CCC(NC(N)=O)c1ccccc1OCC(=O)N1CCCC1 (centres undefined)
Percent Effect [1]: -1.5%
Percent Effect [2]: -58.1%

Cc1ccc(N(CC(=O)c2ccc(Br)cc2)C2=NCCCCC2)cc1
Percent Effect [1]: 0.479%
Percent Effect [2]: -13.7%

CNC(=O)[C@@]12CCO[C@@H]1CCN(S(=O)(=O)c1cccc(C)c1)C2
Percent Effect [1]: -4.6%
Percent Effect [2]: 9.63%

COCCO[C@H]1CCN(Cc2cccs2)[C@H]1Cc1cccnc1
Percent Effect [1]: 0.0141%
Percent Effect [2]: 9.31%

CCn1cc(CN2CCCN(C(=O)c3sccc3C#N)CC2)cn1
Percent Effect [1]: 0.257%
Percent Effect [2]: -4.04%

COc1ccc(-c2noc(CN3CCOCC3C)n2)cc1OC (centres undefined)
Percent Effect [1]: 4.1%
Percent Effect [2]: 26.5%

COc1ccccc1CC(=O)N1CC[C@@]2(CCCO2)[C@@H](OC)C1
Percent Effect [1]: 4.54%
Percent Effect [2]: 52.7%

O=C(c1cscn1)N1C[C@@H]2C[C@@H](c3nnc(C4CC4)o3)O[C@@H]2C1
Percent Effect [1]: 1.21%
Percent Effect [2]: -37.8%

Cc1noc(NC(=O)c2ccc(OC(F)(F)F)cc2)n1
Percent Effect [1]: 3.01%
Percent Effect [2]: 62.3%

COc1ccccc1OCCN1CCCC(c2cc(C(N)=O)[nH]n2)C1 (centres undefined)
Percent Effect [1]: 0.0735%
Percent Effect [2]: 5.34%

CC(C)N(C)Cc1cn2c(n1)CN(Cc1ccsc1)CC2
Percent Effect [1]: 1.89%
Percent Effect [2]: -40.8%

Cc1nn(C)c(N(C)C)c1CNCC(O)c1ccccc1 (centres undefined)
Percent Effect [1]: -4.11%
Percent Effect [2]: -17.5%

Cc1ccc(CNC2CCCc3c2cnn3C)s1 (centres undefined)
Percent Effect [1]: -2.88%
Percent Effect [2]: 1.56%

CN(C)c1cc(CNC(=O)c2ccc(F)cc2F)ccn1
Percent Effect [1]: -4.92%
Percent Effect [2]: -51.7%

CCn1cc(NC(=O)NCC(c2cccs2)N(C)C)cn1 (centres undefined)
Percent Effect [1]: -1.06%
Percent Effect [2]: 24.9%

CCS(=O)(=O)c1ccccc1N1CCC(NC(C)=O)CC1
Percent Effect [1]: -0.991%
Percent Effect [2]: 11.9%

COCCn1ccc(NC(=O)Nc2ccc(C(N)=O)c(F)c2)n1
Percent Effect [1]: 2.25%
Percent Effect [2]: -3.67%

CSc1ncccc1C(=O)N1C[C@H]2CC[C@@H]1CN(c1ncccn1)C2
Percent Effect [1]: 4.84%
Percent Effect [2]: -56.4%

Cc1ccc(C2(CN3CCCC3)CCNCC2)nc1
Percent Effect [1]: -4.12%
Percent Effect [2]: -12%

COc1ccc(NC(C)C(=O)NCCc2cccs2)cc1F (centres undefined)
Percent Effect [1]: 7.04%
Percent Effect [2]: -24.3%

Cc1cc(CC(=O)NCc2ccnc(OCC(F)(F)F)c2)no1
Percent Effect [1]: -6.06%
Percent Effect [2]: 21%

Cc1nc2ccccc2nc1CN(C)CC1CCCN1c1cccnn1 (centres undefined)
Percent Effect [1]: 1.76%
Percent Effect [2]: 22.3%

c1cnc(NCc2noc3c2CN(CCN2CCCC2)CC3)nc1
Percent Effect [1]: 1.46%
Percent Effect [2]: -35.5%

Cc1nc(CC(=O)N2CCC[C@H]2c2nc(C(C)C)no2)cs1
Percent Effect [1]: -2.23%
Percent Effect [2]: 4.58%

COc1ccccc1OCC(=O)Nc1ncccc1OC(F)F
Percent Effect [1]: 3.04%
Percent Effect [2]: -12%

NS(=O)(=O)CCNC(=O)c1ccc(-c2ccc(F)cc2)cc1F
Percent Effect [1]: 16.3%
Percent Effect [2]: -53.6%

CCS(=O)(=O)Nc1ccn(Cc2cccc(Cl)c2)n1
Percent Effect [1]: 4.7%
Percent Effect [2]: -12.9%

Cc1cc(F)c(S(=O)(=O)NCCCN2CCC(O)CC2)cc1F
Percent Effect [1]: 11.3%
Percent Effect [2]: -69.6%

From ChEMBL document CHEMBL3988442, “University of Dundee, Small-Polar-MMV Screening Library” (2021)
